Experimental data as given in PubChem BioAssay AID588676 (Johns Hopkins Ion Channel Center, 2011).
About 3,900 (1.3%) of roughly 310,000 compounds were called active. The sample holds actives, similar compounds and a random draw of the others, so the mix is not that of the screen.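 Rule for the calls: active = calcium-response B-score plate-corrected more than 3 library SD below zero, starting fluorescence within 5 deviations, no agonist response on first addition; inactive = the rest.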

These compounds were tested against Mas-related G-protein coupled receptor member X1 (Homo sapiens) (UniProt Q96LB2) (assay: antagonists of human MrgX1 receptor, primary screen, HEK293 cells, Fluo-4 calcium flux (AID 588676;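 for B-score: peak minus trough fluorescence over baseline after final BAM8-22 challenge near maximal dose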)). Conditions: Fluo-4, BAM8-22 antagonism, at 10 µM; hits give low values.
Mas-related G-protein coupled receptor member X1 (Homo sapiens), sequence (Q96LB2 whole entry, looked up): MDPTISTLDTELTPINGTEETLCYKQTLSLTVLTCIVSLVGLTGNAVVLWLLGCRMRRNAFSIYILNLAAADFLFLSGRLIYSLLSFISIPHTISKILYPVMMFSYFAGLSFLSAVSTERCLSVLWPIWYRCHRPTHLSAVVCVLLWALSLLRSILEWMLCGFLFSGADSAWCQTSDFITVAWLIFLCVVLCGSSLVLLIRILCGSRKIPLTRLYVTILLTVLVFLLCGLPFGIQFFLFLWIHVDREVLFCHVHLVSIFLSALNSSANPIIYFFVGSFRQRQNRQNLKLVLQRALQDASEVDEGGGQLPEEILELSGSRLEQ

Row | SMILES | B-score
1 | O=C(NCCCc1ccccc1)C(=O)c1c[nH]c2ccccc12 | inactive
2 | COc1ccc(-c2cc(C(F)(F)F)nc(S(C)(=O)=O)n2)cc1OC | inactive
3 | COc1ccc(Cl)cc1NS(=O)(=O)c1cccc(C(=O)NC2CCC(O)CC2)c1 (stereo not drawn) | inactive
4 | O=C(CCN1C(=O)[C@H]2CC=CC[C@H]2C1=O)NCc1nc(-c2ccccc2)no1 | inactive
5 | O=C(CSc1nncn1-c1cccnc1)N1CCOCC1 | -5.04 (active)
6 | CCCCCC(=O)N1CCN(S(=O)(=O)c2ccc3c(c2)OCCCO3)CC1 | -12 (active)
7 | CCc1nn(-c2cc(Oc3cccc4ccccc34)nc(-c3ccccc3)n2)c(N)c1C#N | inactive
8 | CC1CCC2CCCCC2N1C(=O)c1cc([N+](=O)[O-])cc([N+](=O)[O-])c1 (stereo not drawn) | inactive
9 | CCOC(=O)C1C(c2ccc(Cl)cc2)NC(=S)NC1(O)C(F)(F)F (stereo not drawn) | inactive
10 | CN(C)c1cccc(C(=O)N2CCC(n3nccc3NC(=O)C3CCOC3)CC2)c1 (stereo not drawn) | inactive
11 | CCCn1c(O)c(CN2CCCC(C)C2)c(C)c(C#N)c1=O (stereo not drawn) | -5.29 (active)
12 | Cc1nc(N2CCN(c3ccccn3)CC2)c2c(C)c(C(=O)Nc3ccc(F)c(Cl)c3)sc2n1 | -5.65 (active)
13 | Cc1ccc2cc(/C=N/NC(=O)[C@@H]3CCCN3)c(Cl)nc2c1 | inactive
14 | O=C(c1ccccc1)C(Cn1cncn1)C(Sc1ccccc1)c1ccccc1 (stereo not drawn) | -5.84 (active)
15 | CCOc1cc(-c2conc2N)cc(OCC)c1OCC | -6.9 (active)
16 | Cc1ccn2c(=O)nc(SCC(=O)NCc3ccc(F)cc3)nc2c1 | inactive
17 | COC(=O)c1ccc2ccccc2c1OC1OC(CO)C(O)C(O)C1NC(C)=O (stereo not drawn) | inactive
18 | O=C1CCC(C(=O)N2CCC(O)(c3ccccc3)CC2)CN1CCc1ccccc1 (stereo not drawn) | inactive
19 | O=c1[nH]c(=O)c2nc3ccccc3nc2[nH]1 | -4.56 (active)
20 | CCCCN(C(=O)CCNC(=O)NC12CC3CC(CC(C3)C1)C2)c1c(N)n(CCCC)c(=O)[nH]c1=O | inactive
21 | COc1ccc([N+](=O)[O-])cc1NC(=O)CCc1ccccc1 | inactive
22 | C=CCn1c(=NC(=O)c2cccs2)sc2cc(NC(C)=O)ccc21 | inactive
23 | CN1C(C(=O)NCC2CC2)CC2Cn3c(nc4ccccc43)C21 (stereo not drawn) | inactive
24 | CCN1CC=C2C(C#N)=C(N)C(C#N)(C#N)[C@H](c3ccoc3)[C@H]2C1 | inactive
25 | COc1ccccc1C1C(C#N)=C(N)Oc2c1c(-c1ccccc1)nn2-c1ccccc1 (stereo not drawn) | inactive
26 | CCN1CCN(C2CCCCC2NS(=O)(=O)c2ccc(Cl)cc2)CC1 (stereo not drawn) | inactive

Row | SMILES | B-score
27 | CCc1[nH]nc(C(=O)N2CCCC(CO)(Cc3ccc(F)cc3F)C2)c1C (stereo not drawn) | inactive
28 | O=C(O)CN1c2cccc3cccc(c23)S1(=O)=O | inactive
29 | CCOC(=O)c1cc(NC(=O)SCC(=O)O)c(C)nc1C | inactive
30 | COc1ccc(C(=O)Nc2c(N)nc(SCC(=O)Nc3ccc(C(C)=O)cc3)[nH]c2=O)cc1 | inactive
31 | Cc1no[n+]([O-])c1COc1ccccc1/C=C1\NC(=S)NC1=O | inactive
32 | CCc1cc2cc(OC)ccc2nc1SCC(=O)Nc1cc(OC)c(OC)cc1C(=O)O | inactive
33 | CCOc1ccc(NC(=S)N2CCC(NC(=O)c3ccccc3)CC2)cc1 | inactive
34 | O=C(NCc1ccncc1)NC12CC3CC(CC(C3)C1)C2 | inactive
35 | Cn1nc(C(C)(C)C)c(NC(=O)c2sccc2Cl)c1C(C)(C)C | inactive
36 | c1ccc(-c2cc3c(NCC4COc5ccccc5O4)ncnc3s2)cc1 (stereo not drawn) | inactive
37 | OCC1(Cc2ccccc2C(F)(F)F)CCN(Cc2ccncc2)CC1 | inactive
38 | O=C(NNC(=O)c1cccnc1)Nc1ccccc1 | inactive
39 | COc1ccc(S(=O)(=O)N2CCOCC2)c(C)c1C | -6.44 (active)
40 | CNC(=S)N/N=C/c1ccc(OCc2ccccc2)c(Br)c1 | inactive
41 | CCOC(=O)c1c(N=CN(C)C)c(C#N)c2n1CCCC2 | inactive
42 | COc1ccc(CCNC(=O)C2CCCN(Cc3nc(-c4cccc(Cl)c4)oc3C)C2)cc1OC (stereo not drawn) | inactive
43 | O=C(c1ccccc1)N1CCN(c2ccc([N+](=O)[O-])c(NCc3ccco3)c2)CC1 | inactive
44 | COc1ccc(C)cc1NC(=S)N1CCOCC1 | inactive
45 | CNC(=O)c1cccc2nc3ccccc3nc12 | inactive
46 | CC(C)(C)c1ccc(/C=C2\Oc3c(ccc(O)c3CN3CCN(CCO)CC3)C2=O)cc1 | inactive
47 | c1cc(-n2cnnn2)ccc1NC1=NCCC1 | -5.5 (active)
48 | COc1ccc2[nH]c3nc(SCC(=O)NC4CC4)nnc3c2c1 | inactive
49 | CCCCCC1CCC(c2nnc(SCC(C)=O)o2)CC1 (stereo not drawn) | inactive
50 | Cc1cc(Nc2cc(N3CCN(C)CC3)nc(Sc3ccc(NC(=O)C4CC4)cc3)n2)n[nH]1 | -6.92 (active)
51 | COCCCNCC(=O)Nc1sc(C)c(C)c1C(=O)OC | inactive
52 | COc1cc(C(C)=O)ccc1OC(=O)CN1C(=O)c2ccccc2C1=O | inactive

Row | SMILES | B-score
53 | COc1cccc(CCNC(=O)COc2cccc3c2OC(C)(C)C3)c1 | -5.36 (active)
54 | O=C1CCCN1C(=O)COc1ccc([N+](=O)[O-])cc1 | inactive
55 | CCOC(=O)c1c(NC(=O)CNC2CCCc3ccccc32)sc(C(N)=O)c1C (stereo not drawn) | -4.67 (active)
56 | CCc1nnc(NC(=O)CSc2nnc(Cc3ccccc3)n2-c2ccc(OC)cc2)s1 | inactive
57 | O=C(NCc1ccc2c(c1)OCO2)c1sccc1Br | inactive
58 | CCS(=O)(=O)c1ccc2c(c1)N(S(=O)(=O)c1ccccc1)CC(C(=O)O)O2 (stereo not drawn) | -4.74 (active)
59 | O=C(CSc1nnc(-c2c[nH]c3ccccc23)n1-c1ccc(F)cc1)NCc1ccco1 | inactive
60 | Fc1ccc(-c2ccc(CNCc3ccccn3)o2)cc1Cl | inactive
61 | Cc1cc(Br)ccc1NC(=O)c1sc2ncn(CC(=O)N3CCN(c4ccccn4)CC3)c(=O)c2c1C | inactive
62 | O=C(CN1CCN(c2ccc(O)cc2)CC1)Nc1ccc(-c2ccccc2)cc1 | inactive
63 | Cn1c(NC(=O)c2ccco2)c(-c2ccccc2Cl)c(=O)c2ccccc21 | inactive
64 | CCCCCCCCCCCCN1C(=O)CSC1c1cccnc1 (stereo not drawn) | inactive
65 | COc1ccc2c(c1)C(=O)Nc1cc(Cl)ccc1N2 | inactive
66 | OC(COc1ccc2ccccc2c1)Cn1cncn1 (stereo not drawn) | inactive
67 | Clc1ccc(CN2CCN(/N=C/c3cccnc3)CC2)cc1 | inactive
68 | Cc1cccc(CSc2ccc(-c3cccs3)nn2)c1 | inactive
69 | CN1CCCN(S(=O)(=O)c2ccc3c(c2)OCCO3)CC1 | inactive
70 | O=c1cc(CO)oc(C(Nc2cccc(C(F)(F)F)c2)c2ccccn2)c1O (stereo not drawn) | inactive
71 | CC(C)=C1C2CCC1C1C(=O)N(NC(=O)c3ccco3)C(=O)C21 (stereo not drawn) | inactive
72 | O=C(CSc1nc2ccc([N+](=O)[O-])cc2[nH]1)c1ccc(Cl)cc1 | inactive
73 | Cc1ccc(N(C(=O)Cc2cccs2)C2C=CS(=O)(=O)C2)cc1Cl (stereo not drawn) | inactive
74 | CCOC(=O)CNC(=O)CSc1nc2cccnc2n1CC | -8.3 (active)
75 | COc1ccc(S(=O)(=O)N2CCC(C(=O)NCCC(=O)NCc3cccc(OC)c3)CC2)cc1 | inactive
76 | COc1ccccc1C(=O)Nc1nc2nc(-c3ccccc3)cc(=O)n2[nH]1 | inactive
77 | COCC1CCN(C(=O)CCc2nnc(C3(c4ccc(Cl)cc4)CCC3)o2)C1 (stereo not drawn) | inactive
78 | COc1ccc(C(=O)N2CCC(C(=O)Nc3cccc(C)c3)CC2)cc1OC | inactive

Row | SMILES | B-score
79 | COCCNC(=O)Nc1ccc2nc(-c3ccco3)c(-c3ccco3)nc2c1 | -6.82 (active)
80 | COc1ccc(-c2[nH]nc(-c3ccccc3)c2-c2nc3ccccc3[nH]2)cc1 | inactive
81 | CC1(C(=O)NNC(=S)NCC2CCCO2)CC1(Cl)Cl (stereo not drawn) | -5.39 (active)
82 | FC(F)(F)c1cc(-c2ccco2)nc(NCc2ccc(Cl)cc2)n1 | inactive
83 | CC1(C)Cc2cccc(OCC(N)=O)c2O1 | inactive
84 | O=C(C1CCN(S(=O)(=O)c2cnc[nH]2)CC1)N1CCN(Cc2ccc3c(c2)OCO3)CC1 | -6 (active)
85 | O=c1c(Cl)c(NCc2ccc(F)cc2Cl)cnn1C12CC3CC(CC(C3)C1)C2 | inactive
86 | CC(=O)N1CCC(C(=O)OCc2ccc(Cl)cc2)(c2ccccc2)CC1 | inactive
87 | CCOc1ccc(CCNC(=O)Nc2ccccc2)cc1OCC | inactive
88 | COc1cc(NC(=O)CN(C)S(=O)(=O)c2ccc3nc(C)sc3c2)cc(OC)c1 | inactive
89 | O=C(Nc1ccc(Br)cc1F)C1CC(=O)N(C2CCCCC2)C1 (stereo not drawn) | -6.01 (active)
90 | CCOc1ccc(CC(=O)Nc2ccc(S(=O)(=O)Nc3cc(C)on3)cc2)cc1OCC | -7.96 (active)
91 | Cn1cccc1Cc1nnc(SCC(=O)NCc2ccc3c(c2)OCO3)n1CCc1ccccc1 | inactive
92 | CCOC(=O)C1=C(O)/C(=C/c2ccc(OCC(=O)Nc3ccc(C)cc3)cc2)N=C1C | inactive
93 | Cc1ccc(CNC(=O)CSc2nnc3c(n2)[nH]c2ccc(F)cc23)cc1 | -5.01 (active)
94 | CN(Cc1ccccc1)C(=O)C(=O)c1cn(CC(=O)N2CCCC2)c2ccccc12 | inactive
95 | CCOc1cc(C(=O)Nc2c(C)ccc3nsnc23)cc(OCC)c1OCC | inactive
96 | COc1ccc(C(C#N)Nc2ccccc2C)cc1 (stereo not drawn) | inactive
97 | N#CCC(=O)NC(=O)NCC1CC1 | inactive
98 | O=C(CN1CCCC1)N1CCN(c2ccccc2)CC1 | inactive
99 | Cc1cccc(N(C(=O)c2csnn2)C(C(=O)NCc2ccccc2)c2ccncc2)c1 (stereo not drawn) | inactive
100 | C/C(CC(=O)NC(C)(C)C)=N\NC(=O)c1ccco1 | inactive
101 | O=C(N/N=C/c1ccco1)c1ccc(C(=O)N/N=C/c2ccco2)o1 | inactive
102 | O=C(Cc1ccccc1)Nc1ccc(NC(=O)c2cccnc2)cc1 | inactive
103 | CC(=O)Nc1ccc(OC(=O)COc2ccc(Br)cc2)cc1 | -4.53 (active)
